# Measured values as given in the OligoGym collection.
# Target: MFNG
# Experiment: pooled miR-30 sensor sort-seq; sequence = guide strand
# Conditions: shRNA
# Note: reference of the scale not given here.
row,Sequence,sensor-assay potency score (higher = more potent)
1,TCTTGCAGGACAGAGCTGGGTG,-0.336
2,TTGTCATCGTCCACATGGCAGA,-1.57
3,TTGCGATTGATGCAGAAGCCAG,-1.46
4,AATGAAGACATCGTGTAGCTGT,0.421

# Target: MFRP
# Experiment: as above
# Conditions: shRNA
row,Sequence,sensor-assay potency score (higher = more potent)
1,TTGTCATCGCTGCCATCGGTGC,-1.66
2,TAGTTCTATGCTGTGTCCGGCA,-0.362
3,TGTCCTAAACAGCACAGCCAGC,-1.58
4,TACTGCTGCAGGTAGCTGGGAG,-0.172
5,TCAAACTTGCACTCGTCCTGAG,0.173
6,TGGAACTGTAGTTCTATGCTGT,-0.0204
7,TTGGTGAGGGTACTGCTGCAGG,-0.958
8,TGAAGTTGTGGAACTGTAGTTC,0.0577
9,TGTAGTTCTATGCTGTGTCCGG,-0.086
10,TGGTGTTGTAGCTCAGACCGAG,-0.523
11,TATGCTGAGGGCTTCGATCTTG,-0.113
12,TTGCAGAACTCGGTCTTGCTCG,-0.303

# Target: MIA
# Experiment: as above
# Conditions: shRNA
row,Sequence,sensor-assay potency score (higher = more potent)
1,TTGGGCATAGGACCACCCCTGA,-1.13
2,TGGTCCGCACACAGCTTCCGGT,-1.49
3,TGTCTGTCTTCACATCGACTTT,-1.3
4,TAGTAATCTCCCTGAACGCTGC,-0.496
5,TTCAGGGTCTGGTCCTCTCGGA,-0.169
6,TGAATGGTCAGGAATCGGCAGT,-0.833
7,TTTGCCAGGTTTCAGGGTCTGG,-1.17
8,TGGTCCTCTCGGACAATGCTAC,-1.39
9,TCAGGGTCTGGTCCTCTCGGAC,-1.41
10,TCTCGGACAATGCTACTGGGGA,-1.23
11,TTTGTCTGTCTTCACATCGACT,-0.999
12,ATTTGTCTGTCTTCACATCGAC,-0.34

# Target: MIB1
# Experiment: as above
# Conditions: shRNA
row,Sequence,sensor-assay potency score (higher = more potent)
1,ATTGACATTGGTATTATCCTTG,0.229
2,ATTGGTATTATCCTTGTCCTTT,-0.409
3,TTAACTCATCAGAACTTCCAAC,-0.501
4,TTCAACTACTGCTCGACACTGC,0.708
5,TTGACCACTGACTTTTTCCTTA,0.24
6,TTTACATCCACATCTGGTCTTT,0.23
7,TTTAGATAGTAAAACACGCATT,-0.883
8,TTTAGCAACATCTCCATTGGCA,0.277
9,TTCCTTATGACACTTTGCCAGT,-1
10,TAGAAGTTTAATTCGTTCCAGG,0.00519
11,TATGCTGTCGTTCAACAGCAAG,-1.72
12,TTAAAGTCTCAAACATTCCATC,-0.848
